Source: PubChem (SRMLSC)
Compounds with a hit are over-represented: about 6.3% of the library has one in this group of screens.
Fluor 339 460: intrinsic fluorescence of library compounds, ex339/em460 – biochemical, MLSMR library, data from DPM-DC assay, artefact control, profiling panel; compound autofluorescence, ex339/em460 nm, NADH buffer; hits give high values; 1 = no-compound wells, NADH background; fluorescence fold increase at 10 µM; hit rate 5.5% among 65,000;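 active means at 10 µM, mean starting fluorescence two-fold or more over control wells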;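 further: signal is the first read of a kinetic run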
PMK inhibit: S. pneumoniae PMK inhibition. purified PMK, PK/LDH-coupled NADH absorbance 340 nm. inhibition, % at 10 µM. hit rate 0.49% among 65,000. AID 539;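 active means top-ranked compounds by inhibition in the single 10 µM screen, taking a fixed number of the strongest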
Abs 340nm: compound absorbs light at 340 nm | compound absorbance at 340 nm, fold over control | fold change at 10 µM | 65,000 tested, under 10 active;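 active means at 10 µM dose, initial 340 nm absorbance at least 2 fold that of control wells; inactive means change under 2 fold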;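 further: initial absorbance extrapolated from kinetic A340 decline of NADH oxidation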
DPM-DC inhibit: blocks S. pneumoniae diphosphomevalonate decarboxylase; hit rate 0.49% among 65,000; AID 556; purified DPM-DC, PK/LDH coupled NADH fluorescence; calls only at 10 µM;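 active means the 320 compounds with the highest percent inhibition in the single-dose primary screen, excluding strongly autofluorescent ones, cut at about 32% in these data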;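 further: kinetic rate of NADH fluorescence loss reporting ADP formed by the decarboxylase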
Spn MK inh: blocks S. pneumoniae mevalonate kinase. purified MK, PK/LDH-coupled NADH absorbance 340 nm. inhibition, % at 10 µM. hit rate 0.48% among 65,000;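 active means ranked among the strongest by inhibition in the single 10 µM screen, a fixed top-ranked set picked for dose follow-up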
NADH coupling: blocks coupling enzymes of NAD/NADH assays; coupled PK/LDH NADH assays, four targets; IC50, µM (top dose mostly 10 µM); hit rate 0.02% among 65,000; AID 774;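 active means single-dose screening hits from any of four coupled enzyme assays that gave an IC50 when retested across doses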;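 further: the DPM-DC format reads NADH fluorescence rather than 340 nm absorbance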
Of the large screens only hits and unclear results are named; the others gave an inactive call; [ ] = another dose, or the depositor's remark.

O=C(c1cc2nc(-c3ccccc3)cc(C(F)(F)F)n2n1)N1CCCC1	none
COc1ccc(-c2[nH]nc3oc(=O)cc(C)c23)cc1	Fluor 339 460 2.2 (not shown: DPM-DC inhibit)
COc1ccc(CC(=O)Nc2cc(C)ccn2)cc1	none
Cc1cccn2c(=O)c3cc(C#N)c(=N)n(Cc4cccnc4)c3nc12	none
COCCCn1c(=NC(=O)c2ccc3c(c2)OCO3)c(C#N)cc2c(=O)n3cccc(C)c3nc21	none
CCNC(=O)c1cc2c(=O)n3cccc(C)c3nc2n(CCc2ccccc2)c1=N	Fluor 339 460 2.3 (not shown: DPM-DC inhibit)
COc1ccccc1Oc1coc2c(CN3CCN(C)CC3)c(O)ccc2c1=O	Fluor 339 460 3 (not shown: DPM-DC inhibit)
O=C(Nc1ccc(OC(F)(F)F)cc1)c1cnc2n(c1=O)CCS2	none
CCN(CC)C(=O)C1CCCN(C/C(C)=C/c2ccccc2)C1 (configuration not stated)	PMK inhibit 26.0
COc1cccc2sc(Nc3nnc(-c4ccccc4Cl)o3)nc12	none
CC(C)c1nc2oc3c(NCC4CCCO4)ncnc3c2c2c1CCC2 (configuration not stated)	Fluor 339 460 2.4
COc1cc2c(cc1OC)-c1cc(NC3CCCCC3)nc(=O)n1CC2	none
CCOC(=O)N1CCC(NC(=O)c2cnn3c(C(F)(F)F)cc(-c4cccc(OC)c4)nc23)CC1	Fluor 339 460 3.8 (not shown: DPM-DC inhibit)
COc1cccc(OC)c1C(=O)N1CCN(Cc2ccccc2C)CC1	Spn MK inh 48
CC1=CC2=NC(=O)CC(C)(C(=O)N(CC(=O)NC(C)(C)C)C3CCCC3)N2C=C1 (configuration not stated)	Fluor 339 460 3.8 (not shown: DPM-DC inhibit)
COc1ccc(CCn2c(N)c(C#N)c3nc4ccccc4nc32)cc1OC	none
Cc1ccc(-c2cc(C(F)F)n3ncc(C(=O)NCc4ccco4)c3n2)cc1	Fluor 339 460 2.32 (not shown: DPM-DC inhibit)
O=C(c1nc(-c2ccccc2)n(-c2ccccc2)n1)N1CCCCCC1	none
Cc1cc2n(n1)C(c1ccccc1)Nc1ccccc1-2 (configuration not stated)	Fluor 339 460 2
CC(C)(C)OC(=O)N1CC2Cc3[nH]c(=O)ccc3C(C2)C1 (configuration not stated)	none
CC1CN(C(=O)c2cnn3c(C(F)F)cc(-c4ccccc4)nc23)CC(C)O1 (configuration not stated)	none
c1ccc2c(c1)nnn2Cc1nnc2sc(-c3ccc4c(c3)OCCO4)nn12	Fluor 339 460 2.9, DPM-DC inhibit active
CCN(CC)c1ccc2cc(-c3nc4ccccc4[nH]3)c(=O)oc2c1	none
CCOc1ccc(-c2cc(C(=O)N3CCN(C)CC3)c3ccccc3n2)cc1	Fluor 339 460 5.2 (not shown: DPM-DC inhibit)
CCOC(=O)c1[nH]c2ccc(F)cc2c1NC(=O)C(C)N1CCc2cc(OC)c(OC)cc2C1 (configuration not stated)	none
Cc1nc(CC(=O)c2c(C)cc(O)cc2O)cs1	none
O=C(Cc1cccs1)N(Cc1ccco1)C1(C(=O)NC2CCCC2)CCCCC1	none
CC1(C)Cc2c(C#N)c(NCC3CCCO3)nc(-c3ccco3)c2CO1 (configuration not stated)	Fluor 339 460 2.3 (not shown: DPM-DC inhibit)
O=C(NCc1ccco1)c1nc2nc(-c3cccs3)cc(C(F)(F)F)n2n1	Fluor 339 460 3.84 (not shown: DPM-DC inhibit)
CN(C(=O)C1CCCO1)c1nnc(-c2ccccn2)s1 (configuration not stated)	Fluor 339 460 4.8 (not shown: DPM-DC inhibit)
COc1ccccc1-c1coc2c(CN3CCN(C)CC3)c(O)ccc2c1=O	Fluor 339 460 2.2 (not shown: DPM-DC inhibit)
Cc1cccn2c(=O)c3cc(C(=O)NC4CCCC4)c(=N)n(C4CCCC4)c3nc12	Fluor 339 460 2.35 (not shown: DPM-DC inhibit)
CCC(Oc1ccccc1)C(=O)Nc1ccc(-c2nnc(-c3ccco3)o2)cc1 (configuration not stated)	Fluor 339 460 2.8
CC(=O)Nc1cccc(NC(=O)C2CC3CCC2C3)c1 (configuration not stated)	none
COCC(C)NC(=O)c1ccccc1OC(C)=O (configuration not stated)	Fluor 339 460 2.03
Nc1c(S(=O)(=O)c2ccccc2)c2nc3ccccc3nc2n1Cc1ccco1	Fluor 339 460 2.2 (not shown: DPM-DC inhibit)
CCOC(=O)N1CCN(C(=O)C(NS(=O)(=O)c2cccc3nsnc23)c2ccccc2)CC1 (configuration not stated)	none
CCOC(=O)c1c(SC)nc(SC)c2c1CCC2	none
NC(=O)c1nn(-c2ccccc2)nc1N	Fluor 339 460 3.9 (not shown: DPM-DC inhibit)
CCc1cccc2c(=O)c(C(=O)NCCN3CCOCC3)c[nH]c12	none
CCOc1ccc2[nH]c3c(N4CCN(c5ccccn5)CC4)ncnc3c2c1	Fluor 339 460 2.67
COc1ccccc1N1CCN(CC(=O)c2ccc3ccn(C(C)=O)c3c2)CC1	none
COCCCN=C(c1ccco1)n1c(=S)nc(-c2ccco2)n(CCCOC)c1=S	none
COCCn1c(SCc2ccc(C(=O)OC)o2)nc2cc(Cl)ccc2c1=O	none
Cc1cnc(-c2nnc(N(C)C(=O)C3CCOC3)s2)cn1 (configuration not stated)	Fluor 339 460 2
CC(C)CCNC(=O)C1CCN(C(=O)N(C)C)CC1	none
COc1ccccc1-c1nnc2sc(-c3ccc(N(C)C)cc3)nn12	Fluor 339 460 2.3, DPM-DC inhibit active
c1ccc2c(NC3CCCC3)nnc(NC3CCCC3)c2c1	Fluor 339 460 2.1
CCOc1nc(-c2ccc(OC)cc2)ccc1-c1noc(-c2cccnc2)n1	none
Cc1cccc(C)c1NC(=O)c1ccc(-n2cnnn2)cc1	none
O=c1oc2c(CN3CCOCC3)c(O)c(Cl)cc2c2c1CCCC2	Fluor 339 460 3.8 (not shown: DPM-DC inhibit)
Cc1ccc(-c2nnc3ccc(SCC(=O)N4CCCCC4)nn23)cc1	none
Cc1ccc2[nH]c3c(=O)n(CCN4CCNCC4)cnc3c2c1	Fluor 339 460 3.1
CCCC(O)(CCN(C)C)c1ccc(OC)cc1 (configuration not stated)	none
N#Cc1sc2nc3c(c(-c4ccco4)c2c1N)CCCC3	none
CN1CCN(P(=O)(c2ccccc2)c2nc3ccccc3s2)CC1 (configuration not stated)	none
COC(=O)c1ccc(C2CC(=O)NC3=C2C(=O)CCC3)cc1 (configuration not stated)	none
O=c1cccccc1NCc1ccccc1	DPM-DC inhibit active
CCOC(=O)c1cc(C#N)c(SCC(=O)c2cc(C#N)c(SC)nc2C)[nH]c1=O	Fluor 339 460 2.04 (not shown: DPM-DC inhibit)
Cc1ccccc1CN1CCN(S(=O)(=O)c2ccc(F)cc2)CC1	DPM-DC inhibit active
CCN1CCN(Cc2c(O)ccc3c(=O)c(-c4ccc(OC)c(OC)c4)c(C)oc23)CC1	Fluor 339 460 3.87 (not shown: DPM-DC inhibit)
